# Results: paper PMC5540273 (PLoS ONE, 2017)
# System: CDK9
# Conditions: concentration: 1 μM, replicates: in singlicate; n = 1
# 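Further: KINOMEscan kinase panel screen.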
row,Compound,%Inh [%]
1,Cc1ccc(-c2cc(-c3c[nH]nc3-c3ccccn3)ccn2)cc1 [GW684088],5
2,Cl.Oc1ccc(-c2nc(-c3ccccc3)[nH]c2-c2ccncc2)cc1 [SB-428218],0
3,COc1ccc(C2=C(Nc3cccc(C(=O)O)c3)C(=O)NC2=O)cc1 [SB-390765],1
4,COc1ccc2nc(-c3cccc(C)n3)nc(Nc3ccncc3)c2c1 [GSK204919],0
5,CC1=C(C(=O)Nc2cc3cn[nH]c3cc2F)C(c2ccc(C(F)(F)F)cc2)CC(=O)N1 (stereo not shown) [GSK429286],0
6,Cn1ccc2ncnc(Oc3cccc(C(=O)Nc4ccccc4)c3)c21,1
7,Cl.NC(=O)c1cccc(Nc2nccc(Nc3ccc(Oc4cccc(Cl)c4)c(Cl)c3)n2)c1 [GW659008],0
8,COc1ccc(Nc2nccc(-c3cccc(NC(=O)c4cc5cc(F)ccc5[nH]4)c3)n2)cc1 [GSK1229782],0
9,O=C(Nc1n[nH]c2nc(-c3nccs3)c(Br)cc12)C1CCCC1 [SB-742609],100
10,CCn1c(-c2ccccn2)nc2cnccc21 [SB-736398],0
11,Cn1ccc2ncnc(Oc3ccc(Nc4nc5ccccc5[nH]4)cc3)c21,0
12,CS(=O)(=O)c1ccc(-c2nc3n(c2-c2ccncc2)CCC3)cc1 [SKF-105942],100
13,Nc1nc(-c2nccs2)c(-c2ccnc3ccccc23)s1 [GW693542],0
14,COc1cccc(NC(=O)NC2CCN(c3ccnc(Nc4ccc(F)cc4)n3)C2)c1 (stereo not shown) [GSK1379721],14
15,Cn1ccc2ncnc(Oc3ccc(NC(=O)Nc4ccccc4)cc3)c21,9
16,Cc1csc(-c2nc(Nc3ccncc3)c3ccccc3n2)n1 [GW869640],9
17,O=c1cc(N2CCOCC2)nc2n(Cc3cccc(Cl)c3Cl)ccn12 [GSK2286295],14
18,COc1cc2ncnc(Nc3ccc4nc(-c5ccccc5)[nH]c4c3)c2cc1OC.Cl [GW282450],0

row,Compound,%Inh [%]
1,CCCc1ccc(S(=O)(=O)NC2CCN(c3ccnc(Nc4ccc(F)cc4)n3)C2)cc1 (stereo not shown) [GSK1379715],0
2,COc1cc2nccc(Nc3ccc(NC(=O)c4ccc(C)cc4)c(O)c3)c2cc1OC.Cl [GW440132],0
3,CCn1c(-c2cccnc2O)nc2cnccc21 [SB-736715],0
4,O=C(Nc1n[nH]c2cc(-c3cccc(F)c3F)ccc12)C1CC1 [SB-733894],5
5,Cc1c(O)cccc1Nc1ccnc2ccc(C(F)(F)F)cc12.Cl [GW466413],0
6,COc1ccccc1-c1ccc2c(NC(=O)C3CC3)n[nH]c2n1 [SB-711239],0
7,COC(=O)c1c(-c2ccccc2)c2cc(C(=O)O)ccc2c(=O)n1Cc1ccccc1,0
8,Cc1ccc(NC(=O)Nc2cc(C(C)(C)C)nn2-c2ccccc2)cc1 [GSK1014915],14
9,Cc1cc(NCC(c2ccccc2)c2ccccc2)nc(NCc2ccc(C(F)(F)F)cc2)n1 [GW497681],0
10,Cc1cccc(-c2nc(-c3ccc(S(C)(=O)=O)cc3)sc2-c2ccnc(NCCc3ccccc3)c2)c1,1
11,O=C(Nc1ccccc1)Nc1cccc(Oc2ccc3nccn3n2)c1,0
12,COc1cccc(-c2cc(-c3c[nH]nc3-c3ccccn3)ccn2)c1 [GW680338],0
13,CN(C)CCN(C)C(=O)c1cc(-c2ccncc2)c(-c2ccc(Cl)c(O)c2)o1.Cl.Cl [SB-710397],0
14,COc1cc(Nc2nccc(N3CCC(NC(=O)Nc4cc(C)ccc4C)C3)n2)cc(OC)c1OC (stereo not shown) [GSK1379762],0
15,Fc1cc(Cl)ccc1Nc1ccnc2cc(-c3ccc(CN4CCCCC4)o3)ccc12 [GW560116],0
16,Cc1cccc(-c2nc(Nc3cccc(C(N)=O)c3)c3ccccc3n2)n1 [GW876019],0
17,Clc1cc(Cl)cc(Nc2ccnc(Nc3cc(Cl)cc(Cl)c3)n2)c1 [GSK175726],13

# System: CDKL1
# Conditions: concentration: 1 μM, replicates: in singlicate; n = 1
row,Compound,%Inh [%]
1,Cc1ccc(-c2cc(-c3c[nH]nc3-c3ccccn3)ccn2)cc1 [GW684088],0
2,Cl.Oc1ccc(-c2nc(-c3ccccc3)[nH]c2-c2ccncc2)cc1 [SB-428218],0
3,COc1ccc(C2=C(Nc3cccc(C(=O)O)c3)C(=O)NC2=O)cc1 [SB-390765],0
4,COc1ccc2nc(-c3cccc(C)n3)nc(Nc3ccncc3)c2c1 [GSK204919],4
5,CC1=C(C(=O)Nc2cc3cn[nH]c3cc2F)C(c2ccc(C(F)(F)F)cc2)CC(=O)N1 (stereo not shown) [GSK429286],0
6,Cn1ccc2ncnc(Oc3cccc(C(=O)Nc4ccccc4)c3)c21,0
7,Cl.NC(=O)c1cccc(Nc2nccc(Nc3ccc(Oc4cccc(Cl)c4)c(Cl)c3)n2)c1 [GW659008],9
8,COc1ccc(Nc2nccc(-c3cccc(NC(=O)c4cc5cc(F)ccc5[nH]4)c3)n2)cc1 [GSK1229782],12
9,O=C(Nc1n[nH]c2nc(-c3nccs3)c(Br)cc12)C1CCCC1 [SB-742609],0
10,CCn1c(-c2ccccn2)nc2cnccc21 [SB-736398],9
11,Cn1ccc2ncnc(Oc3ccc(Nc4nc5ccccc5[nH]4)cc3)c21,18
12,CS(=O)(=O)c1ccc(-c2nc3n(c2-c2ccncc2)CCC3)cc1 [SKF-105942],28
13,Nc1nc(-c2nccs2)c(-c2ccnc3ccccc23)s1 [GW693542],0
14,COc1cccc(NC(=O)NC2CCN(c3ccnc(Nc4ccc(F)cc4)n3)C2)c1 (stereo not shown) [GSK1379721],5
15,Cn1ccc2ncnc(Oc3ccc(NC(=O)Nc4ccccc4)cc3)c21,36
16,Cc1csc(-c2nc(Nc3ccncc3)c3ccccc3n2)n1 [GW869640],6
17,O=c1cc(N2CCOCC2)nc2n(Cc3cccc(Cl)c3Cl)ccn12 [GSK2286295],0
18,COc1cc2ncnc(Nc3ccc4nc(-c5ccccc5)[nH]c4c3)c2cc1OC.Cl [GW282450],1

row,Compound,%Inh [%]
1,CCCc1ccc(S(=O)(=O)NC2CCN(c3ccnc(Nc4ccc(F)cc4)n3)C2)cc1 (stereo not shown) [GSK1379715],13
2,COc1cc2nccc(Nc3ccc(NC(=O)c4ccc(C)cc4)c(O)c3)c2cc1OC.Cl [GW440132],4
3,CCn1c(-c2cccnc2O)nc2cnccc21 [SB-736715],13
4,O=C(Nc1n[nH]c2cc(-c3cccc(F)c3F)ccc12)C1CC1 [SB-733894],37
5,Cc1c(O)cccc1Nc1ccnc2ccc(C(F)(F)F)cc12.Cl [GW466413],0
6,COc1ccccc1-c1ccc2c(NC(=O)C3CC3)n[nH]c2n1 [SB-711239],18
7,COC(=O)c1c(-c2ccccc2)c2cc(C(=O)O)ccc2c(=O)n1Cc1ccccc1,0
8,Cc1ccc(NC(=O)Nc2cc(C(C)(C)C)nn2-c2ccccc2)cc1 [GSK1014915],15
9,Cc1cc(NCC(c2ccccc2)c2ccccc2)nc(NCc2ccc(C(F)(F)F)cc2)n1 [GW497681],0
10,Cc1cccc(-c2nc(-c3ccc(S(C)(=O)=O)cc3)sc2-c2ccnc(NCCc3ccccc3)c2)c1,14
11,O=C(Nc1ccccc1)Nc1cccc(Oc2ccc3nccn3n2)c1,12
12,COc1cccc(-c2cc(-c3c[nH]nc3-c3ccccn3)ccn2)c1 [GW680338],0
13,CN(C)CCN(C)C(=O)c1cc(-c2ccncc2)c(-c2ccc(Cl)c(O)c2)o1.Cl.Cl [SB-710397],0
14,COc1cc(Nc2nccc(N3CCC(NC(=O)Nc4cc(C)ccc4C)C3)n2)cc(OC)c1OC (stereo not shown) [GSK1379762],0
15,Fc1cc(Cl)ccc1Nc1ccnc2cc(-c3ccc(CN4CCCCC4)o3)ccc12 [GW560116],0
16,Cc1cccc(-c2nc(Nc3cccc(C(N)=O)c3)c3ccccc3n2)n1 [GW876019],36
17,Clc1cc(Cl)cc(Nc2ccnc(Nc3cc(Cl)cc(Cl)c3)n2)c1 [GSK175726],11
